Source: PubChem BioAssay (Center for Chemical Genomics, University of Michigan)
Dicer inh: inhibitors of human Dicer processing of pre-microRNA | z-score at 25 µM | actives 6% (n = 47,000) | cat-ELCCA pre-miR-21 Dicer processing, chemiluminescence; active compounds read high | AID 1347074 | Q9UPY3; in the data active = z-score above about 3, passing the limit was not always enough;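 note: plate controls were vehicle for no effect and no enzyme for full effect; higher signal means more uncleaved substrate so more Dicer inhibition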
Target sequence (Q9UPY3 whole entry, looked up): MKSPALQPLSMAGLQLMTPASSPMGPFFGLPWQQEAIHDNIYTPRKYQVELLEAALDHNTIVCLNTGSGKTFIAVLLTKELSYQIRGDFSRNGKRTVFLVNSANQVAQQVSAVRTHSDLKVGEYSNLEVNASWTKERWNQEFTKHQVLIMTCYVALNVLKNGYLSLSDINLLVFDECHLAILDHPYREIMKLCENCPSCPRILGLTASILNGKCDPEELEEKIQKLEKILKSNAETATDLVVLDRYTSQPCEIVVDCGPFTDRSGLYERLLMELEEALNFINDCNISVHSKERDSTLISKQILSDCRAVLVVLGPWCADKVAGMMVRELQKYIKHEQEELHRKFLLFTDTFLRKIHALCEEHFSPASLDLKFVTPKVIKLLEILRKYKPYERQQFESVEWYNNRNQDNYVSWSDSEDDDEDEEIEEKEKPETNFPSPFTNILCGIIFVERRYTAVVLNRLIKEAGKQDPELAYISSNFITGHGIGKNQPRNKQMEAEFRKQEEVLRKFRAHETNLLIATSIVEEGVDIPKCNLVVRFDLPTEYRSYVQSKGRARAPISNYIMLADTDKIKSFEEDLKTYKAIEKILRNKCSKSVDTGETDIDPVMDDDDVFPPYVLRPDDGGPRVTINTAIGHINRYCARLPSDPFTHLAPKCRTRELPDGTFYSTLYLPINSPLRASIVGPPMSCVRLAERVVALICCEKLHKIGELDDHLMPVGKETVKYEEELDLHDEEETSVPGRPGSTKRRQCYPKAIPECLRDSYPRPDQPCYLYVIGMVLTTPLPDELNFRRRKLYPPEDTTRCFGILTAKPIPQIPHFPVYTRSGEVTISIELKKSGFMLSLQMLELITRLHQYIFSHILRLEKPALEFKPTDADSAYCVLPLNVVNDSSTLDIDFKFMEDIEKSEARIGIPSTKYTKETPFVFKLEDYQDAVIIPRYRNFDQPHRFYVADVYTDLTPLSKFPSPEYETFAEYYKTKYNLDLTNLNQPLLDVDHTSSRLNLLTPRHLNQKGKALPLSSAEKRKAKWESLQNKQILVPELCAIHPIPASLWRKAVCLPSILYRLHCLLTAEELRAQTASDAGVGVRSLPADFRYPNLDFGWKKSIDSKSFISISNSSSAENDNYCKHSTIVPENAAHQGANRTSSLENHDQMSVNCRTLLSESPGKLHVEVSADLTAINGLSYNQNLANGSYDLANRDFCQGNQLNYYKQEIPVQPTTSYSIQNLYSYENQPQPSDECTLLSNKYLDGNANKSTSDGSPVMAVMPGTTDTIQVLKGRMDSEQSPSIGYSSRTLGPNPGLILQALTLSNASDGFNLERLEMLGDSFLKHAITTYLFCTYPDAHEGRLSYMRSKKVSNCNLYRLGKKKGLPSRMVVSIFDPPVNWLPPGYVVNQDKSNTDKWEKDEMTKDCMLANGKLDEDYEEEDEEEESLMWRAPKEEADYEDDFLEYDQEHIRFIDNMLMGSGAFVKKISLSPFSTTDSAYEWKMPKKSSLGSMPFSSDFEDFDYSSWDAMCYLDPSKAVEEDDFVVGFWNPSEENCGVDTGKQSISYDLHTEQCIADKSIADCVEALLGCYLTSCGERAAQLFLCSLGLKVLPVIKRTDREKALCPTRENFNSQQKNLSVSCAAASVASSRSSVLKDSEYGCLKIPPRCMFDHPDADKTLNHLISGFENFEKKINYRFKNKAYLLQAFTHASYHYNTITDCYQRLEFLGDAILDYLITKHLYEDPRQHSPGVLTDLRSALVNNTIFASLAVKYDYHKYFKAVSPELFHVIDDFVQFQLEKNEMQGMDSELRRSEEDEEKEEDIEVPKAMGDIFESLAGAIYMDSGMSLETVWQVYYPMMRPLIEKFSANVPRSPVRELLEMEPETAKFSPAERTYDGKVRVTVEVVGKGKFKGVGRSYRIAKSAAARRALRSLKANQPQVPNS
The depositor's hits bear a star. Shown is part of a subset that was picked to be rich in hits.

SMILES	Dicer inh
CCOC(=O)C1C(=O)CC(C)(O)C(C(=O)OCC)C1c1ccc(Cl)cc1 (configuration not stated)	-0.81
COc1ccc(-c2nc3c([nH]2)c(=O)n(C)c(=O)n3C)c(OC)c1	-0.42
O=C(Nc1ccc(-c2nc3ccccc3o2)c(O)c1)c1ccc([N+](=O)[O-])o1	0.35
Nc1ncnc(Nc2ccc(Oc3ccc(Cl)cc3)cc2)n1	-0.35
COc1ccc(-c2[nH]ncc2/C=C/c2cc(C(F)(F)F)[nH]c(=O)n2)cc1	-0.71
Cc1sc(N)nc1-c1ccc(CC(C)C)cc1	-1.7
Cc1nc(=O)c(-c2ccccc2)c(C)n1CCc1c[nH]c2ccccc12	-1.1
CCOc1cc(C2C(C(=O)OC(C)C)=C(C)NC3=C2C(=O)CC(c2ccccc2)C3)ccc1O (configuration not stated)	11*
O=C(CCSc1nc(-c2ccc3c(c2)OCO3)cc(C(F)(F)F)n1)N1CCOCC1	0.03
CC(Oc1ccc(Cl)cc1Cl)C(=O)NNC(=S)Nc1ccccc1 (configuration not stated)	0.74
Cc1ccc(-c2csc(N=C(N)N)n2)c(C)c1	0.5
CC(=O)NNC(=S)Nc1cccc(F)c1	-1.2
Cc1nnc(SCC(=O)Nc2nsc(-c3ccc(C(C)(C)C)cc3)n2)s1	1.8
Cn1c(=O)c2c(nc(N)n2CC(=O)O)n(C)c1=O	-4.9
CCOC(=O)C1=C(N)Oc2cc(O)ccc2C1c1ccc(F)cc1F (configuration not stated)	0.45
O=C(CN1CCN(c2ccccc2)CC1)N1N=C2c3ccccc3CCC2C1c1cccs1 (configuration not stated)	1.1
Cc1ccc(C)c(C(=O)CC2(O)C(=O)Nc3ccccc32)c1 (configuration not stated)	1.6
O=S(=O)(c1ccc(Cl)cc1)N1CCN(c2cccc(Cl)c2)CC1	3.1*
O=C(/C=C/c1cccs1)NC(=S)Nc1ccccc1Cl	-0.84
C=CCn1nc2sc3ccccc3n2c(=O)c1=O	1.1
Cc1[nH]c(-c2ccccn2)nc(=S)c1Cl	-1.4
Cc1ccc(NC(=S)Nc2ccc(C)cc2C)c(C)c1	0.92
Cc1ccc(-c2cn3c4ccccc4nc3n2CCN2CCOCC2)cc1	2.2
Cn1c(=O)c2c(nc(NCCCO)n2Cc2ccccc2F)n(C)c1=O	0.32
COc1cc(Cl)c(C(F)(F)F)cc1NC(=O)c1ccccc1Cl	1.5
SMILES	Dicer inh
N=C(N)SCc1cc2ccccc2o1	3.2*
Cc1ccc(S(=O)(=O)n2ccnc2C)cc1C	0.01
CCOC(=O)C1C2C=CC3(CN(C(c4ccccc4)c4ccccc4)C(=O)C13)O2 (configuration not stated)	-0.14
CCOC(=O)C1=C(C)NC2=C(C(=O)CC(c3ccccc3)C2)C1c1cccc(O)c1 (configuration not stated)	1.2
Oc1ccc2ccccc2c1CN1CCN(c2ccc(F)cc2)CC1	-3.4
CCN1C(=O)C2(/C(=C(/O)c3ccccc3)C(=O)C(=O)N2CCCN(C)C)c2ccccc21 (configuration not stated)	3.6*
COc1cccc(NC2SC(=O)N(c3ccccc3)C2=O)c1 (configuration not stated)	49*
COc1ccc(-c2c(C)oc3cc(O)cc(O)c3c2=O)cc1OC	2
O=C(COc1ncnc2cc(Cl)ccc12)Nc1ccccc1Cl	0.67
CC(C)CC(NC(=O)OC(C)(C)C)C(=O)NCc1ccccc1 (configuration not stated)	0.85
Cc1cc(=O)n2c(n1)NC(Nc1ccccc1)=NC2c1ccccc1 (configuration not stated)	-0.55
CC(C)(C)OC(=O)N1CCCN(C(=S)Nc2ccccc2N2CCOCC2)CC1	-0.86
COc1ccc(NC2=NC(C)(CO)CS2)cc1 (configuration not stated)	0.62
CN(C)c1ccc(/C=C2\C(=O)Nc3ccccc32)cc1	-1.4
CCCNS(=O)(=O)c1ccc(OC)c(-c2nnc3c4ccccc4c(C)nn23)c1	0.63
CC(C)(C)C1CCC(OC(=O)Cn2cnc([N+](=O)[O-])n2)CC1 (configuration not stated)	3.1*
CCCCC#Cc1cncc(C(=O)N/N=C/c2ccccc2)c1	-0.3
Brc1ccc(C2=Nn3c(CSc4ccccc4)nnc3SC2)cc1	0.22
COC(=O)c1ccc(CSc2ccccc2NC(=S)Nc2cccc(C(F)(F)F)c2)o1	4.4*
CCCCC(=O)N(c1ccc2oc(=O)sc2c1)S(=O)(=O)c1ccc(OCC)cc1	0.55
COc1ccc(C2Nn3c(nnc3-c3ccccc3)SC2C(=O)NCC2CCCO2)cc1Cl (configuration not stated)	6.6*
c1ccc2oc(NC3=NCN(CCN4CCOCC4)CN3)nc2c1	-0.36
COc1ccccc1N1CCN(S(=O)(=O)c2cccc3ccccc23)CC1	3.3*
O=C(O)CCC(NC(=O)OCc1ccccc1)C(=O)O (configuration not stated)	0.24
O=C1SC(Nc2ccccc2Br)C(=O)N1c1ccccc1 (configuration not stated)	-0.13
SMILES	Dicer inh
O=C(CN1C2=NCCCN2c2ccccc21)c1ccc(Br)cc1	4*
Cc1ccc(Sc2ncccc2C2=N/C(=C\N(C)C)C(=O)O2)cc1	-0.39
Cc1cccc(NC(c2ccc(F)cc2)c2ccc3ccc(C)nc3c2O)n1 (configuration not stated)	-0.14
CCOc1cc(C2N=C(N)Nc3nc4ccccc4n32)ccc1O (configuration not stated)	2.4
Cc1ccc(-c2cc(C(F)(F)F)n3ncc(C(=O)Nc4ccc5c(c4)OCO5)c3n2)cc1	-0.12
O=C(Nc1cccc(C(F)(F)F)c1)c1cncc(C#Cc2ccccc2)c1	-2.4
Cc1ccccc1N1CC23C=CC(O2)C(C(=O)O)C3C1=O (configuration not stated)	0.09
O=[N+]([O-])c1ccc(Sc2cc(Cl)ccc2Cl)nc1	4.7*
CCOC(=O)c1c(C)n(C)c2ccc(OCC(O)CN3CCOCC3)cc12 (configuration not stated)	1.9
CSc1nc(C)nc(N/C=C(\C#N)S(=O)(=O)c2ccc(C)cc2)n1	-2.2
CC12CC3CC(Br)(C1)CC(C(=O)O)(C3)C2 (configuration not stated)	0.64
c1csc(-c2nc(-c3cc4ccccc4o3)cs2)c1	0.38
COc1ccc(C2Nc3ccccc3-c3cc(C)nn32)cc1OC (configuration not stated)	3
CSc1sc(C(=O)O)c(-c2cccc(Cl)c2)c1C#N	-0.4
CCc1ccc(C2c3c(oc4ccccc4c3=O)C(=O)N2c2nncs2)cc1 (configuration not stated)	-0.35
CC12CN3CC(C)(CN(C1)C3c1ccc(O)c(O)c1)C2=O (configuration not stated)	-0.39
COc1ccc(C2Nc3c(C)cc(C)cc3-c3cc(C)nn32)cc1 (configuration not stated)	2.5
Cn1c(-c2ccccc2)cnc1NCc1cccc(Br)c1	4.4*
O=C(NCc1cccs1)C1CC(c2cccc(Br)c2)=NO1 (configuration not stated)	-0.72
CCOC(=O)c1ccc(NC(=S)N/N=C/c2ccccc2Cl)cc1	9.9
O=C1c2cccc3cc([N+](=O)[O-])cc(c23)C(=O)N1CCO	-0.12
CC1=CC(C)(C)Nc2ccc(OC(=O)c3cccc(Br)c3)cc21	3.1*
CCCSc1ccc2c3c(cccc13)C(=O)N(c1ccccc1)C2=O	-1.1
Cc1nn2c3c(cnc2c1-c1ccccc1)C(=O)CC(c1ccc(Cl)cc1)C3 (configuration not stated)	0.4
COc1nccnc1NS(=O)(=O)c1ccc(NCc2cc(Br)ccc2O)cc1	6.3*
SMILES	Dicer inh
Cn1c(-c2ccccc2)cn2cc(-c3ccccc3)nc12	8.7
CC(C)S(=O)(=O)c1csc(NC(=O)Nc2c(Cl)cc(Cl)cc2Cl)c1Cl	0.24
CCOC(=O)c1c(NC(=O)Cn2nc(C(F)(F)F)c3c2CCC3)sc2c1CCCC2	0.11
CCOC(=O)c1c(NC(=O)CCC(=O)OC)sc2c1CCCC2	-1.2
COc1ccc(Cl)cc1NC(=O)Nc1sccc1-c1nc2ccccc2s1	5.1*
Cc1ccc(S(=O)(=O)Oc2cc(C)ccc2C)cc1	-0.61
